SMILES strings stand for the structures. The panel holds about 83,000 compounds, 20% with a hit somewhere; the sample as a whole holds those more often.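 How to read the values: 0–100, growth inhibition (40 = 60% inhibited); 0, no net growth; -100 to 0, cell death (-40 = 40% of starting cells died; -100 = all dead).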 Values without a mark were called inactive. Active and inactive are the calls of the source. The calls were made as follows: active = growth percent below 10; inactive = the rest.

This passage reports growth results from PubChem BioAssay (NCI).

Holding throughout (experiment): NCI-60 one-dose screen, 48 h (100 = growth as untreated, 0 = no growth, -100 = all killed)
Holding throughout (settings): 10 µM unless noted

Assay [1] relates to DU-145 prostate.
Assay [2] relates to K-562 leukemia.
Assay [3] has as its system MALME-3M melanoma.
For assay [4], the system named is MDA-MB-231 breast.
For assay [5], the system named is RXF 393 renal.
In assay [6] the test system is SF-268 CNS.
Assay [7] relates to SF-295 CNS.
For assay [8], the system named is SF-539 CNS.
Assay [9] relates to UACC-257 melanoma.
Assay [10] concerns M14 melanoma.
Assay [11] deals with HCT-15 colon.
Assay [12] deals with HT29 colon.
Assay [13] deals with SNB-75 CNS.
Assay [14] has as its system SNB-19 CNS.
For assay [15], the system named is U251 CNS.
The test system of assay [16] is PC-3 prostate.
For assay [17], the system named is SK-MEL-5 melanoma.
Assay [18] deals with LOX IMVI melanoma.
For assay [19], the system named is SK-MEL-28 melanoma.
Assay [20] has as its system UACC-62 melanoma.

With `O=C(O)c1cn(C2CC2)c2cc(N3CCN(C(=O)N(c4ccccc4)c4nc(-c5ccccc5)cs4)CC3)c(F)cc2c1=O`, the growth in [1] was 15.4%; in [2] it was 9.77% (active); in assay [3], 2.79% (active); in assay [4] it was -48% (active); in assay [5], 8.65% (active); in [6] it was 19%. Moreover, the growth in assay [7] was -0.773% (active); in [8] it was -7.39% (active); in assay [9], 1.71% (active); in assay [10], 17.7%; in assay [11], 6.28% (active); in [12] it was 4.23% (active). In addition, the growth in assay [13] is -9.1% (active); in [14], 15.7%; in assay [15], 12.6%; in assay [16], 8.6% (active); in [17] it was -61.3% (active); in assay [18], -23.6% (active). In addition, the growth in assay [19] is 36.1%.
Regarding `CCc1ccc(CCCC(=O)O)cc1`, the growth in assay [1] is 102%; in assay [2], 98.9%; in assay [3] it was 107%; in [4], 100%; in [5], 112%; in assay [6] it was 102%. The growth in assay [7] is 98.5%; in assay [8] it was 103%; in [9] it was 106%; in assay [10], 94.2%; in assay [11], 101%; in assay [12], 101%. Further, the growth in assay [13] is 87.9%; in assay [14], 95.7%; in [15], 101%; in assay [16] it was 96.8%; in assay [17], 102%; in assay [18], 99.5%. Moreover, in assay [19], the growth was 108%.
On to `C#CCOc1cccc(Nc2ncnc3ccc(NC(=O)C=C)cc23)c1`, for which the growth is 24.1% in assay [1]; 46% in [2]; 60.8% in assay [3]; 54% in assay [4]; 2.49% (active) in assay [5]; 40.2% in assay [6]. For the same molecule, the growth in [7] was 66.2%; in assay [8], 32.1%; in assay [9], 54.9%; in [10] it was 51.4%; in assay [11], 42.9%; in [12], 30.7%. For the same molecule, the growth in [13] is 26.6%; in [14] it was 48.2%; in assay [15], 45.6%; in assay [16] it was 48.5%; in [17], 65.7%; in assay [20], 51%. Further, the growth in assay [19] is 77.8%.
On to `CCCNc1nc2ccccc2c2c1S(=O)(=O)c1ccc(Cl)cc1C2=O`, for which the growth in assay [1] was 19.4%; in assay [2] it was 8.48% (active); in assay [3], 21.9%; in assay [4] it was -0.717% (active); in [5] it was 12%; in [6], 20.4%. Besides, the growth in [7] is 15.8%; in assay [8], 6.35% (active); in assay [9], 17.8%; in [10] it was 5.71% (active); in [11], 7.22% (active); in assay [12], 9.72% (active). Besides, the growth in assay [13] was 15.6%; in assay [14] it was 24.4%; in assay [15] it was 1.6% (active); in assay [16], 25.1%; in assay [17], 2.77% (active); in assay [20], 10.9%. Also, the growth in [19] was 32.8%.
In the case of `Ic1ccc(OCCCCn2ccnc2)cc1`, the growth in assay [1] is 81.2%; in [2], 37.6%; in assay [3], 1.9% (active); in [4], 68.6%; in assay [5], 67.1%; in [6], 83.3%. For the same molecule, the growth was 77.9% in assay [7]; 83.8% in assay [8]; 64.3% in assay [9]; 49.6% in assay [10]; 74.5% in assay [11]; 27.5% in assay [12]. For the same molecule, the growth in [13] is 64.5%; in [14], 65.2%; in [15] it was 67.8%; in [16], 48.6%; in [17] it was 79.6%; in assay [18] it was 80.3%. The growth in assay [19] was 55.9%.
On to `CCN(C)S(=O)(=O)Nc1cccc(Nc2ncnc3cc(NC(=O)CCl)ccc23)c1Cl`, for which the growth in [1] was -49.8% (active); in assay [2], 4.5% (active); in assay [3], -51.7% (active); in assay [4], -38.4% (active); in assay [5], -11.9% (active); in [6], 7.08% (active). The growth in [7] was 15.3%; in assay [8] it was -40.3% (active); in assay [9] it was 34.4%; in assay [10], 15.1%; in assay [11], -12.3% (active); in assay [12] it was -56.9% (active). Besides, the growth is 6.04% (active) in assay [13]; 16.7% in [14]; -77.4% (active) in [15]; 0.153% (active) in [16]; -83.6% (active) in assay [17]; -22.5% (active) in [20]. Further, the growth in assay [19] was 28.8%.
`COc1c(B(O)O)cccc1-c1nc2c(F)cc3[nH]ncc3c2c2c1CCCC2`: the growth in [1] was 7.77% (active); in assay [2], 11.3%; in assay [3] it was -15.1% (active); in assay [4] it was 12.4%; in [5], -45% (active); in assay [6], 12.3%. Moreover, the growth was 7.58% (active) in assay [7]; -28.3% (active) in assay [8]; 20.3% in [9]; 11.3% in assay [10]; 0.465% (active) in assay [11]; 6.27% (active) in assay [12]. Also, the growth in assay [13] was -87.8% (active); in [14] it was 6.94% (active); in [15] it was 13.6%; in assay [16], 13.8%; in [17], -26.3% (active); in [20] it was 2.47% (active). Also, the growth in assay [19] was 2.91% (active).
As for `C=CC(=O)N1CCN(c2cccc(Oc3nccc(Nc4nnc(-c5ccc(Br)cc5)s4)n3)c2)CC1`, the growth in assay [1] was 78.5%; in [2], 22.2%; in assay [3], 65.2%; in assay [4], 75.2%; in assay [5] it was 74.7%; in assay [6] it was 74.8%. The growth was 55.8% in assay [7]; 72.7% in assay [8]; 80.6% in assay [9]; 44.9% in [10]; 40.3% in assay [11]; 53.1% in [12]. The growth is 69.3% in assay [13]; 57.3% in [14]; 56.8% in [15]; 61.1% in assay [16]; 42.7% in assay [17]; 37% in [20]. Besides, the growth in assay [19] was 67.1%.
